Sampled rows, rich in hits. Any-hit rate of the full collection: about 7.9%.
HCV inhibitor: qHTS Assay for Inhibitors of Hepatitis C Virus (HCV); Huh7.5.1 HCVcc-Cre infection, luciferase reporter, 44 h; Potency, µM (highest dose often 41.8 µM), most hits filed as inhibitors; 3.4% of 340,000 active; AID 651820, 2012; active means well fitted inhibition curve with a large enough effect; inconclusive means small, poorly fitted or top-dose-only effect, or another doubt; inactive means no such curve, though single readings can be large or run the other way
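Infectious HCV cell culture screen: compound-treated cells (1,000/well, pre-plated 4 h) are infected with HCVcc-Cre at roughly 0.5 moi and grown 44 h. Infection is quantified by luciferase signal after 15 min substrate incubation at room temperature.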
Marburg entry inh: qHTS for inhibitors of binding or entry into cells for Marburg Virus; Potency, µM (highest dose often 37.8 µM), hits mostly inhibitors; Marburg virus pseudotyped entry inhibition, cell reporter; 1.8% of 300,000 active; calls by dose curve; tested in HEK293 cells
Lassa entry inh: qHTS for Inhibitors of binding or entry into cells for Lassa Virus. Potency, µM (titrated, usually from 37.9 µM), most hits filed as inhibitors. AID 540256, 2011. Lassa virus pseudotype entry inhibition, cell reporter. 1.2% of 300,000 active; calls by dose curve; tested in HEK293 cells; further: nearly all actives have a fitted effect of over 50% in size
HCMV antiviral: qHTS Assay for inhibitors of the human cytomegalovirus (HCMV). 4.5% of 410,000 active. HFF cells, HCMV-luciferase reporter, 72 h; active compounds read low. activity change, negative = inhibition, % at 57.5 µM. AID 1259415, 2018; in the data active means activity change below about -60%; inconclusive means no clear call, values can overlap the other calls; inactive means above about -39%
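Compounds were evaluated in HFFs infected with an HCMV luciferase reporter virus (MOI 1 PFU/cell). Luciferase in lysates collected 72 h post infection served as the replication measure.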
FMDV antiviral: High Throughput Screening for Foot and Mouth Disease Virus Antivirals. FMDV antiviral cell-based qHTS. Potency, µM (titrated, usually from 57.9 µM), most hits filed as inhibitors. 1.2% of 410,000 active. AID 1159524, 2015; calls by dose curve; tested in HEK293T cells; further: read-out not given here; nearly all actives have a fitted effect of over 45% in size
Hits are given with their value; n = inactive; u = inconclusive; x = no result given; [ ] = remark or other dose.

SMILES | HCV inhibitor | Marburg entry inh | Lassa entry inh | HCMV antiviral | FMDV antiviral
CCCn1c(=O)c2sccc2n2c(CCCC(=O)N3CCN(c4ccc(OC)cc4)CC3)nnc12 | x | x | n | u | n
CC(=O)Oc1cc(-c2coc3cc(OC(C)=O)c(OC(C)=O)c(OC(C)=O)c3c2=O)cc(OC(C)=O)c1OC(C)=O | x | x | x | x | n
COC1=C(c2ccccc2)C(=O)c2ccccc2C1=O | u | n | n | n | u
O=c1c(-c2c(O)cc(O)c3c2O[C@H](c2ccc(O)cc2)CC3)c(-c2ccc(O)cc2)oc2cc(O)cc(O)c12 | n | x | x | x | n
COc1ccc(N=C2SC(CC(=O)Nc3ccc(F)cc3)C(=O)N2Cc2ccco2)cc1 (stereo not given) | n | n | u | n | n
COc1ccc(NC(=O)CC2C(=O)N(C)C(=S)N2CCc2ccccc2F)cc1 (stereo not given) | u | u | u | u | n
O=C(/C=C/c1ccccc1Cl)OCC(=O)N1CCc2ccccc21 | x | x | x | n | n
CCOC(=O)Cn1nnnc1C(C(C)C)N(Cc1cc2c(C)cc(C)cc2[nH]c1=O)C1CCCC1 (stereo not given) | n | 8.9µM | u | n | u
C(=C\c1ccc2ccccc2n1)/c1ccccc1 | n | x | x | n | n
COc1ccccc1C(=O)N1CCN(c2nc3cc(C)c(C)cc3cc2C#N)CC1 | u | 8.91µM | 10µM | u | u
COc1ccc(C2Nc3ccccc3C(=O)N2Cc2ccco2)cc1COc1ccc(NC(C)=O)cc1 (stereo not given) | u | u | u | -62 | n
CCCCCCCCCCCCCCCC[n+]1ccc(C(N)=O)cc1 | n | n | u | -85.5 | u
CS(=O)(=O)Nc1cccc(C2=NN(C(=O)c3ccccc3)C(c3cccs3)C2)c1 (stereo not given) | u | x | x | n | n
O=C(COC(=O)c1cnccn1)NCc1ccccc1Cl | x | x | x | n | n
Nc1nc2c(ncn2[C@@H]2O[C@H](CNC(=O)[C@H](N)Cc3ccccc3)[C@@H](O)[C@H]2O)c(=O)[nH]1 | x | x | x | n | n
COc1cc(C2C(C#N)=C(N)N(Nc3ccccc3)C3=C2C(=O)CC(C)(C)C3)ccc1OCc1cccc(F)c1 (stereo not given) | u | 1.78µM | u | n | n
CC1=C(C(=O)N(C)C)CC(CC(=O)NC2CCCC2)C(=O)N1Cc1ccccc1 (stereo not given) | x | x | x | n | n
CC(=O)c1cn(CC(=O)Nc2ccc(C)cc2)c2ccccc12 | u | n | n | n | n
Brc1ccc(CN2C3=NCCCN3c3ccccc32)cc1 | u | 10.3µM | u | u | u
Cc1ccccc1OCCSc1nnc(-c2ccc([N+](=O)[O-])cc2)o1 | x | n | n | n | n
N=c1ccn2c(n1)O[C@H]1[C@@H](CO)[C@H](O)O[C@H]12 | u | x | x | -98 | n
CN(Cc1ccccc1)C(=O)c1ccc(NC(=O)Cc2ccc(NC(=O)C3CCN(C(=O)CCc4ccccc4)CC3)cc2)cc1 | u | x | x | -88.6 | n
COc1cc2c(c(OC)c1OC)-c1ccc(SC)c(=O)cc1C(NC(=O)C(F)(F)F)CC2 (stereo not given) | n | u | u | -81.5 | u
Cc1ccc(NC(=O)c2cc(NC(=O)c3ccco3)ccc2N2CCCCC2)cc1 | u | u | n | -63.7 | n
Cc1cccc(N2C(=O)C3CCC(c4ccccc4)CC3C2=O)c1 (stereo not given) | n | n | n | n | u
SMILES | HCV inhibitor | Marburg entry inh | Lassa entry inh | HCMV antiviral | FMDV antiviral
C(=Cc1c[nH]c2ccccc12)c1ccc2ccccc2n1 | 5.6µM | 2.2µM | u | -92 | u
Cc1ncc2c(c1CNS(=O)(=O)N(C)C)CCN(C(=O)/C=C/c1ccccc1F)C2 | x | x | x | x | n
Cc1ccc2c(CN3CCOCC3)cc(=O)oc2c1 | n | x | x | n | n
Cc1ccc(Cl)cc1N1CCN(C(=O)c2cc(S(=O)(=O)N3CCCCCC3)cn2C)CC1 | x | x | n | n | u
Cc1ncc2c(c1CNC(=O)/C=C/c1cccs1)CCN(C(=O)c1noc3c1CCCC3)C2 | x | x | x | x | n
Cc1cc2oc(=O)cc(CN3CCN(S(=O)(=O)c4cccs4)CC3)c2cc1C | u | 14µM | 14µM | n | u
O=C(CN1C(=O)c2ccccc2S1(=O)=O)c1ccc2c(c1)OCCCO2 | n | u | u | -95.8 | 3.16µM
CC(c1ccccc1)N1C(=O)/C(=C/c2ccncc2)SC1=S (stereo not given) | u | x | x | n | 31.6µM
CCOc1cc(/C=C2/C(=O)ON=C2C)ccc1OCc1ccc(F)cc1 | u | u | n | -97 | n
CCC(C)(C)NS(=O)(=O)c1cc(CN2C(=O)c3cccnc3C2=O)ccc1OC | n | x | x | u | n
CCCCNC(=S)NNC(=O)CCn1nc(C)c(Br)c1C | n | u | u | -106.4 | n
COc1ccc(OC)c(-c2nc3ccccc3nc2-c2ccccc2)c1 | n | n | u | n | u
CCN1C(N(C)CCc2cccs2)=N[C@@H](c2ccccc2)C(C(=O)OC)=C1C | n | x | x | n | n
CCOc1ccc(S(=O)(=O)NCc2ccncc2)cc1NC(=O)c1ccccc1 | 1.8µM | 3.5µM | u | -87 | n
CC1=CC(C)(C)N2C(=O)C(=O)c3cc(OC(=O)c4ccco4)cc1c32 | n | n | u | -87.8 | n
Cc1ccc(S(=O)(=O)N(C)c2ccc(C(=O)NCc3ccccc3F)cc2)cc1 | u | u | u | n | n
COc1ccc(N(C)S(=O)(=O)c2ccc(Cl)c(C(=O)NCCc3ccc(Cl)cc3)c2)cc1 | 10µM | u | u | n | n
COC(=O)c1cc(=O)n(Cc2ccc3c(c2)OCO3)c(=Nc2ccccc2)s1 | n | n | x | n | 35µM
Cc1ccc(C)c(N2CCN(C(=O)c3cc4ccc5cccnc5c4[nH]3)CC2)c1 | x | x | u | n | n
CCc1ccc2nc(Nc3nc(COC)cc(=O)[nH]3)nc(C)c2c1 | u | n | n | n | n
Cc1cccc(NC(=O)CSc2nnc(N)s2)c1 | x | x | n | n | n
CC1CCCN(C(=O)C2CCN(S(=O)(=O)c3cccs3)CC2)C1 (stereo not given) | n | n | n | n | n
Cc1ccc(S(=O)(=O)NC(CC(N)=O)C(=O)O)cc1 (stereo not given) | n | u | u | n | n
CC(/C=N/n1c(C2CCCCC2)n[nH]c1=S)=C\c1ccccc1 | n | u | 18µM | n | n
CN(C)c1cc[n+](Cc2c(Cl)cccc2Cl)cc1 | u | u | u | -87 | u
CN(CCc1ccccc1)C(=O)c1ccc(NC(=O)Cc2ccc(NC(=O)C3CCCN(C(=O)C4CC4)C3)cc2)cc1 (stereo not given) | u | x | x | n | u
CC(C)(C)c1ccc(CN2C3=NCCCN3c3ccccc32)cc1 | 31.6µM | 2.59µM | u | -85.0 | u
Cc1ccc(OCC(=O)Nc2ccc(OCc3cc(=O)n4ccsc4n3)cc2)cc1 | x | n | n | n | n

Screening data deposited in PubChem by National Center for Advancing Translational Sciences (NCATS).
